The results in this text go back to PubChem BioAssay (NCATS).

The subject of experiment [1] is Zika virus NS2B-NS3 protease (linked construct). As to the kind of experiment: Primary screen NINDS Rhodamine qHTS for Zika virus inhibitors (AID 1347160). Further: nearly all actives have a fitted effect of over 55% in size. In outline: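 Kinetic fluorescence (Ex 480 nm, Em 540 nm) over 15 min with 1.5 microM Rhodamine110 peptide and 25 nM linked protease.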
The target of experiment [2] is Calcium and integrin-binding protein 1 (Homo sapiens) (UniProt Q99828). The experiment is described as follows: Primary qHTS for Identification of Calcium Integrin Binding Protein 1 (CIB1) Competitor (AID 1508620).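 Further: GST tagged CIB1 binding a fluorescein labelled alphaIIb integrin peptide tracer; top concentration of the series differs between compounds; on the % scale 0 is the no-effect control and ±100 the full control effect.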 In outline:
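Fluorescence polarization competition: GST-tagged CIB1 (1 uM final) preincubated with compound 15 min at room temperature, then FITC-labelled alphaIIb peptide (100 nM final) added. After 15 min at room temperature, polarization read at Ex 480/Em 540.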
Background: Quantitative high-throughput screening tests each substance at several concentrations.

Experiment [3] deals with Glutathione peroxidase 1 (Homo sapiens) (UniProt P07203). As to the kind of experiment: Primary qHTS Assay for Inhibitors of Recombinant Selenoprotein Glutathione Peroxidase 1 (GPX1) (AID 1845191). Further: nearly all actives have a fitted effect of over 65% in size. In short, it runs like this:
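GR-coupled assay: compounds preincubated 30 min at room temperature with GPX1, then reaction started with CHP; final 10 nM GPX1, 1 mM GSH, 0.5 mM CHP, 0.5 mM NADPH, 100 nM GR, 0.01% BSA, pH 7.5 Tris buffer. NADPH fluorescence (340/450 nm) read at 0 and 15 min.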

Experiment [4] has as its target Phospholipid hydroperoxide glutathione peroxidase GPX4 (Homo sapiens) (UniProt P36969). The experiment is described as follows: Primary qHTS Assay for Inhibitors of Recombinant Selenoprotein Glutathione Peroxidase 4 (GPX4) (AID 1845192). Further: nearly all actives have a fitted effect of over 65% in size. On activity change, negative = inhibition: on the % scale 0 is the no-effect control and ±100 the full control effect. In short, it runs like this: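 GR-coupled assay: recombinant GPX4 preincubated 30 min with compound at room temperature; final 200 nM GPX4, 1 mM GSH, 0.5 mM cumene hydroperoxide, 0.5 mM NADPH, 100 nM GR, 0.01% BSA, pH 7.5 Tris. NADPH fluorescence (340/450 nm) read at 0 and 15 min.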

Experiment [5] addresses Luciferin 4-monooxygenase (Photinus pyralis) (UniProt P08659). The experiment is described as follows: Primary firefly luciferase (FLuc) qHTS assay for identification of artifact compounds. (AID 1845220). Further: nearly all actives have a fitted effect of over 60% in size.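 On activity change, negative = inhibition: plate controls were DMSO vehicle for no effect and no enzyme for full effect.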 The following applies: outcome: dose series up to 54.1 µM unless noted. In outline: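 Titrated compounds were incubated 15 min at RT, protected from light, with luciferin and ATP at 10 uM; reaction started with 10 nM FLuc, luminescence imaged at 5 min, and concentration-response fitted by Hill equation.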

Experiment [6] can be described thus: Primary fluorescence-based thiol-reactive (MSTI) qHTS assay for identification of artifact compounds. (AID 1845221).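 Further: thiol-reactive compounds lower the probe fluorescence signal; nearly all actives have a fitted effect of over 65% in size.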 In outline: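 Thiol-reactive compounds detected by quenching of 4 uM MSTI fluorescence (525/598 nm) after 1 h room-temperature dark incubation in PBS pH 7.4, 2% DMSO. qHTS titration; percent inhibition Hill-fitted against Acetyl-MSTI/MSTI controls.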

Experiment [7] in a line: Primary redox qHTS assay for identification of artifact compounds. (AID 1845223).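 Further: 0% = DMSO and 100% = reference compound.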 In outline:
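Amplex Red (25 uM) and HRP (250 mU/mL) in HBSS, with compounds for 15 min, then 250 uM DTT for 30 min, room temperature, dark. Fluorescence 525/598 nm read; normalized to DMSO and 10 uM DA3003; Hill fit.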

Another experiment deals with HaCat. The experiment is described as follows: Cytotoxic Profiling of Annotated Libraries Using Quantitative High-Throughput Screening (AID 1296008). Further: nearly all actives have a fitted effect of over 60% in size. Further: potency means the concentration at half of the fitted maximal effect. On max response: on the % scale 0 is the no-effect control and ±100 the full control effect. The following applies: Five cell lines viability, CellTiter-Glo ATP luminescence, 48-72 h; max response: stronger effect = lower value. In short, it runs like this: (§1)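 Cells exposed to compounds for 48 or 72 hr at 37 degrees Celsius. Viability read as ATP-coupled luminescence with CellTiter-Glo after 10 min at room temperature.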
(In general: ATP-based viability assays read luminescence as a measure of living cells.)

The subject of another experiment is NIH3T3. The experiment is described as above. The following applies: Five cell lines viability, CellTiter-Glo ATP luminescence, 48-72 h; max response: stronger effect = lower value. In short, it runs like this:
as §1

In a further experiment the test system is C33A. The experiment is described as follows: Primary qHTS to identify gynecologic anti-cancer compounds using libraries of approved drugs and bioactive compounds (AID 1345084). Further: nearly all actives have a fitted effect of over 55% in size. Further: potency means the concentration at half of the fitted maximal effect. On activity change, negative = cytotoxicity: on the % scale 0 is the no-effect control and ±100 the full control effect. The conditions noted are these: Gynecologic cancer cell panel viability, ATPlite luminescence, 48 h; series mostly up to 57.5 µM. In outline:
(§2)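 Five-point cytotoxicity, 48 h drug exposure at 37 C, 5% CO2, on cells seeded 16 h beforehand. ATP content read by ATPlite luminescence.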

Another experiment deals with CAOV3. The experiment is described as above. The conditions noted are these: Gynecologic cancer cell panel viability, ATPlite luminescence, 48 h; series mostly up to 57.5 µM. In outline: as §2
For a further experiment, the system named is CASKI. Described as above. The conditions noted are these: Gynecologic cancer cell panel viability, ATPlite luminescence, 48 h; series mostly up to 57.5 µM. In short, it runs like this: as §2
For a further experiment, the system named is Es-2. Described as above. The following applies: Gynecologic cancer cell panel viability, ATPlite luminescence, 48 h; series mostly up to 57.5 µM. In short, it runs like this: as §2
A further experiment deals with JEG-3. The description is as above. The following applies: Gynecologic cancer cell panel viability, ATPlite luminescence, 48 h; series mostly up to 57.5 µM. In outline:
as §2

The subject of a further experiment is OV90. Described as above. The following applies: Gynecologic cancer cell panel viability, ATPlite luminescence, 48 h; series mostly up to 57.5 µM. In outline:
as §2

A further experiment has as its system Tov-21-G. Described as above. The following applies: Gynecologic cancer cell panel viability, ATPlite luminescence, 48 h; series mostly up to 57.5 µM. In short, it runs like this: as §2
In the next experiment the test system is Tov112D. Described as above. The following applies: Gynecologic cancer cell panel viability, ATPlite luminescence, 48 h; series mostly up to 57.5 µM. In outline:
as §2

Experiment [8] concerns Nanoluciferase (engineered Oplophorus gracilirostris luciferase). As to the kind of experiment: Primary Nanoluciferase (NLuc) qHTS assay for identification of artifact compounds. (AID 1845222).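 Further: NLuc secreted into diluted conditioned medium of S16 cells; 0% = DMSO and -100% = no enzyme.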 In short, it runs like this: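 qHTS format, against NLuc in S16 cell-conditioned medium. Nano-Glo substrate 1:100 was added after 15 min at room temperature. Luminescence was taken after a further 5 min.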

A further experiment has as its system Hek293T. As to the kind of experiment: Primary qHTS to identify gynecologic anti-cancer compounds using libraries of approved drugs and bioactive compounds (AID 1345084). Further: nearly all actives have a fitted effect of over 55% in size. Further: potency means the concentration at half of the fitted maximal effect. The conditions noted are these: Gynecologic cancer cell panel viability, ATPlite luminescence, 48 h, control line for the selectivity index; series mostly up to 57.5 µM. In short, it runs like this: as §2

A further experiment has as its system PA-1. The experiment is described as above. The following applies: Gynecologic cancer cell panel viability, ATPlite luminescence, 48 h; series mostly up to 57.5 µM. In outline: as §2

Values without a mark were called inactive. Inconclusive results are not listed. Activity calls are given as the source filed them. The call rests on the fitted dose curve; in most records, active means well fitted curve in the direction sought with a large enough effect; inconclusive means small, poorly fitted or top-dose-only effect, or another doubt; inactive means no such curve, though single readings can be large; an effect the other way counts as inactive or inconclusive.

Chain of Phospholipid hydroperoxide glutathione peroxidase GPX4 (Homo sapiens) (P36969 whole entry, looked up): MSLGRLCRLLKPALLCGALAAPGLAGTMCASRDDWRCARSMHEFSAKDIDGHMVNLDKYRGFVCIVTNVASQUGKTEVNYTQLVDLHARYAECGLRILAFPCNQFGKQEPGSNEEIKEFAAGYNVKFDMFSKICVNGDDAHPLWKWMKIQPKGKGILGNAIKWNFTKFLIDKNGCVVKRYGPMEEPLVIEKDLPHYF
Chain of Glutathione peroxidase 1 (Homo sapiens) (P07203 whole entry, looked up): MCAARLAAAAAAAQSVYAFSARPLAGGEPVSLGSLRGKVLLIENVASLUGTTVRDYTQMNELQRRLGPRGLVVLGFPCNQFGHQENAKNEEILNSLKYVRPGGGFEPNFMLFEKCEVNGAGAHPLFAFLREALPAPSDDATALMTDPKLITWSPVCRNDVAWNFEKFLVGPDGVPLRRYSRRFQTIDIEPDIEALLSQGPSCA
Chain of Calcium and integrin-binding protein 1 (Homo sapiens) (Q99828 whole entry, looked up): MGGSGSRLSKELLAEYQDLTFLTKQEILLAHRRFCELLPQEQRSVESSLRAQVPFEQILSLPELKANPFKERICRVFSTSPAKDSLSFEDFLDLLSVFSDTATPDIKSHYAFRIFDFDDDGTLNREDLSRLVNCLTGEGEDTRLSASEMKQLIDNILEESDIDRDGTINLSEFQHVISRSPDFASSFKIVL

In the case of `CO[C@@H]1[C@@H](O)[C@@H](O[C@H]2CC[C@]3(C=O)C4CC[C@]5(C)[C@@H](C6=CC(=O)OC6)CC[C@]5(O)[C@@H]4CC[C@H]3C2)O[C@@H](C)[C@H]1O[C@@H]1O[C@H](CO[C@@H]2O[C@H](CO)[C@@H](O)[C@H](O)[C@H]2O)[C@@H](O)[C@H](O)[C@H]1O` (stereo partly drawn), the Potency entry in experiment [1], in [2], in experiment [3] and in experiment [4] was “inactive” throughout. Further, the activity change, negative = inhibition in experiment [5] was -6.08% [at 11.6 µM]. Further, the activity change, negative = thiol reactive in [6] was 52.3% [at 11.5 µM]. Also, the redox activity (% of DA3003) in experiment [7] was 5.87% [at 11.5 µM]. Moreover, the max response in the experiment on HaCat was -22.5%. Moreover, the molecule was classed as inactive in the experiment with NIH3T3. For the same molecule, the Potency is 3.55 µM (active) with C33A, 2 µM (active) in the experiment with Es-2, 3.55 µM (active) in the experiment on Tov-21-G and 2.51 µM (active) in the experiment with Tov112D. In addition, the activity change, negative = cytotoxicity in the experiment with CAOV3 was -17.5% [at 11.6 µM]; with CASKI, 13.6% [at 11.6 µM]; with JEG-3, -2.75% [at 11.6 µM]; with OV90, 8.02% [at 11.6 µM].
As for `C/C=C(\C)C(=O)O[C@H]1CC2C(=C1C)[C@H]1OC(=O)[C@](C)(O)[C@]1(O)[C@H](OC(=O)CCC)C[C@@]2(C)OC(C)=O` (stereo partly drawn), the Potency entry in experiment [1], in [2], in [3], in experiment [4], in [6] and in experiment [8] was “inactive” in each case. For the same molecule, the Potency result (in experiment [7]; with Hek293T) was “inactive” throughout. Besides, the outcome in [5] was “inactive [at 25.7 µM]”. In addition, the figures for the Potency with NIH3T3, with PA-1 and in the experiment on Tov112D were 4.47 µM (active), 5.01 µM (active) and 5.01 µM (active), respectively.
In the case of `CCOC(=O)Nc1ccc(NCc2c(C)cc(C)cc2C)cc1N`, the Potency entry (in experiment [1]; in experiment [2]; in experiment [3]; in experiment [8]; in [7]; in the experiment with C33A) was “inactive” throughout. In addition, the Potency result in the experiment on CASKI, in the experiment with Es-2, with Hek293T, in the experiment on JEG-3, in the experiment with OV90 and with PA-1 was “inactive” each time. Moreover, the Potency entry with Tov-21-G and in the experiment with Tov112D was “inactive” in each case. For the same molecule, in experiment [5], the outcome was inactive. For the same molecule, in the experiment with NIH3T3, the max response was 0.149%.
For `CC(O)(c1ccccc1)C(Cc1ccc(Cl)cc1)n1cncn1` (stereo not drawn), the Potency entry in experiment [1], in [2], in experiment [3], in [4], in [6] and in experiment [7] was “inactive” throughout. In addition, the Potency entry in the experiment on C33A, with CAOV3, with CASKI, in the experiment on Es-2, in the experiment with Hek293T and with JEG-3 was “inactive” each time. In addition, the Potency entry with OV90, in the experiment on PA-1, in the experiment on Tov-21-G and with Tov112D was “inactive” in each case. The molecule was classed as inactive (in experiment [5]; in the experiment with HaCat). Further, the max response in the experiment on NIH3T3 is 1.55%.
In the case of `CC(=O)NCCCOc1ccc(C(=O)N2CCC(N3C(=O)CCc4ccccc43)CC2)cc1`, the Potency entry (in experiment [1]; in [3]; in experiment [4]; in experiment [8]; in the experiment with C33A; in the experiment on CASKI) was “inactive” in each case. Moreover, the Potency result in the experiment with Es-2, in the experiment on Hek293T, in the experiment with JEG-3, in the experiment with OV90, in the experiment on PA-1 and with Tov-21-G was “inactive” throughout. In addition, in the experiment on Tov112D, the Potency result was “inactive”. The molecule was called inactive in experiment [5]. For the same molecule, the max response in the experiment with NIH3T3 was -14%.
With `Cc1ncc(OC[C@@]2(c3cccc(F)c3)C[C@H]2C(=O)Nc2ccc(F)cn2)c(C)n1`, the Potency entry in [2], in experiment [3] and in experiment [4] was “inactive” in each case. Also, the result with HaCat and in the experiment with NIH3T3 was inactive.
Take `O=C1CN=C(c2cccc(Br)c2)c2oc3ccccc3c2N1`: the Potency entry in experiment [1], in experiment [2], in [3], in [4], in experiment [6] and in experiment [8] was “inactive” each time. For the same molecule, the Potency result (in experiment [7]; in the experiment with C33A; with CAOV3; in the experiment on CASKI; with Es-2; with OV90) was “inactive” throughout. Besides, the Potency result in the experiment with Tov-21-G is “inactive”. The result in experiment [5] was inactive.
